Screens (PubChem)
An excerpt weighted towards active compounds, which were near 21% of everything screened.
TDP1 cell noCPT: qHTS for Inhibitors of human tyrosyl-DNA phosphodiesterase 1 (TDP1): qHTS in cells in absence of CPT | actives 15% (n = 420,000) | Potency, µM (titrated, usually from 46.2 µM), most hits filed as inhibitors | DT40 Tdp1-/- hTDP1 cells, no CPT, ATP luminescence, 48 h; further: nearly all actives have a fitted effect of over 55% in size
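Chicken DT40 Tdp1-/- cells stably complemented with human TDP1 were seeded at 400 cells/well with DMSO in place of 20 nM camptothecin. After compound pinning, cells grew at least 48 hr at 37 °C; viability read by CellTiter-Glo luminescence.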
IL1B secr inh: inhibitors of inflammasome signaling (IL-1 beta secretion) | AID 743279 | activity change, % at 57.5 µM | THP-1 LPS/ATP IL-1B secretion, AlphaLISA, 16 h; active compounds read low | actives 4.7% (n = 360,000); in the data active means activity change below about -50%; inconclusive means mostly about -30% to -49%
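THP-1 cells pretreated 1 hr with compounds (up to 57.5 uM final), then stimulated with LPS (250 ng/mL final) plus ATP (1.25 mM final); secreted IL-1B measured by AlphaLISA after 16 hr, decreased signal indicating inhibition.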
D3 ag: agonists of human D3 dopamine receptor | P35462 | D3R DiscoveRx beta-arrestin cells, luminescence, 90 min | max activation, % | actives 0.58% (n = 410,000) | AID 652048; in the data active means max activation above about 30%
Target sequence (P35462 whole entry, looked up): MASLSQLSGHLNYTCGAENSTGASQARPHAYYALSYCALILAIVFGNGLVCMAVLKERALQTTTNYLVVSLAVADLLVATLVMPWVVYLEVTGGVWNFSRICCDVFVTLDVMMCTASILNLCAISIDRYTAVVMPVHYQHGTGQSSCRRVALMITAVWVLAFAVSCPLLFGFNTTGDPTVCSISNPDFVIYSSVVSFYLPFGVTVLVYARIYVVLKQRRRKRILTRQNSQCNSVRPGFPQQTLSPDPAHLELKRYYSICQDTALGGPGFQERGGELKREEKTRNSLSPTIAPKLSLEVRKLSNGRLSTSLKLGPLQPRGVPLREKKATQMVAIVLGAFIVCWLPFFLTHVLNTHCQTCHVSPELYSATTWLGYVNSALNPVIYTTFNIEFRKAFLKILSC
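Agonist-mode cell screen: cells plated at 1500/well and incubated overnight at 37 °C, then exposed to library compounds for 90 min at 37 °C. Detection reagent was added for 30–60 min at room temperature, and luminescence was read.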
TDP1 cell CPT: growth inhibition of DT40 Tdp1-/-;hTDP1 cells with camptothecin (screen for TDP1 inhibitors); chicken DT40 Tdp1-/-;hTDP1 cells + 20 nM CPT, ATP luminescence, 48 h; AID 686979; Potency, µM (doses to about 46.2 µM), most hits filed as inhibitors; actives 12% (n = 420,000); further: nearly all actives have a fitted effect of over 55% in size
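Chicken DT40 Tdp1-/- cells stably complemented with human TDP1 were seeded at 400 cells/well in medium containing 20 nM camptothecin, exposed to pin-transferred compounds, and grown at 37 °C for at least 48 hr. Viability was read as ATP luminescence.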
ClpP mod: qHTS Assay for Activators of ClpP. actives 1.9% (n = 340,000). AID 651965, 2013. Potency, µM (doses to about 57.5 µM). ATP-dependent Clp protease proteolytic subunit (Bacillus subtilis (strain 168)), P80244. purified B. subtilis ClpP, FRET peptide cleavage, 20 min; active means well fitted falling curve with a large enough effect; inconclusive means small, poorly fitted or top-dose-only effect; inactive means no such curve, though single readings can be large or run the other way; further: the source files actives as falling curves though it sought activators and does not explain the sign; nearly all actives have a fitted effect of over 65% in size
Target sequence (P80244 whole entry, looked up): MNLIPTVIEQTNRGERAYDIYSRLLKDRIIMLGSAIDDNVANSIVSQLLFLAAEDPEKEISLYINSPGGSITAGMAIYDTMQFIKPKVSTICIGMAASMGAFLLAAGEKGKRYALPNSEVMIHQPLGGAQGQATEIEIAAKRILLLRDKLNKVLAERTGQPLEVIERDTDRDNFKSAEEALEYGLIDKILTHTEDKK
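FRET quenching reversal measured ClpP activation: 10 microg/mL B. subtilis ClpP at pH 8 with the FRET-FV decapeptide, read at 430 nm after 320 nm excitation. The 20-min minus 0-min signal was scaled between DMSO/no-enzyme wells and ADEP (5.8 microM final).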
D3 antag: antagonists of human D3 dopamine receptor. actives 2.5% (n = 360,000). P35462. max response, negative = inhibition, %. D3R cells, DiscoveRx beta-arrestin luminescence, antagonist mode; active compounds read low; in the data active means max response below about -50%; inconclusive means no clear call, values can overlap the other calls
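Cells expressing the human receptor were seeded at 1500 cells/well, incubated overnight at 37 degrees C in 5% CO2, then exposed to library compounds with dopamine controls for 90 minutes at 37 degrees C before luminescent detection.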
Large screens that a line does not name were inactive. Unless noted, the call rests on the fitted dose curve; in most records, active means well fitted inhibition curve with a large enough effect; inconclusive means small, poorly fitted or top-dose-only effect; inactive means flat fitted curve, though single readings scatter.

COc1ccc(CCc2ccc3ccccc3n2)cc1	TDP1 cell noCPT inconclusive (no result: ClpP mod)
Cc1noc(C)c1COC(=O)c1ccc(-c2nc3ccccc3s2)s1	TDP1 cell noCPT inconclusive, TDP1 cell CPT inconclusive, ClpP mod 20µM
Cc1c(C)n(Cc2ccccc2)c2ccc(C(=O)OCCN(C)C)cc12	TDP1 cell noCPT 12µM, TDP1 cell CPT inconclusive (no result: ClpP mod)
CCCNC(=O)C1(C)CCCN(C(=O)c2c(C)noc2C)C1 (configuration not stated)	none
COc1ccccc1NC(=O)C/C(C)=N/NC(=O)c1ccccn1	none (no result: ClpP mod)
OC(c1ccccc1)c1ncc(-c2ccc(Oc3ccccc3)cc2)[nH]1 (configuration not stated)	TDP1 cell noCPT 18µM, TDP1 cell CPT 23µM
COc1cccc2cc(C(=O)NCc3ccco3)c(=Nc3ccc(C(=O)O)cc3)oc12	TDP1 cell noCPT 16.4µM, IL1B secr inh -85.1, TDP1 cell CPT inconclusive
CCN(C(=O)c1sc2nc3n(c(=O)c2c1C)CCCCC3)c1ccc(OC)cc1	TDP1 cell noCPT inconclusive, TDP1 cell CPT inconclusive (no result: IL1B secr inh, D3 antag)
COc1ccc(-c2nc(CSCC(=O)NCCC3=CCCCC3)c(C)o2)cc1OC	TDP1 cell noCPT inconclusive, TDP1 cell CPT inconclusive, ClpP mod 25µM
COc1cc(Cl)c(C)cc1NC(=O)Cc1ccc(OC)c(OC)c1	TDP1 cell noCPT 15µM (no result: ClpP mod)
Nc1ccccc1SC1CC(=O)N(c2ccc(Cl)c(Cl)c2)C1=O (configuration not stated)	TDP1 cell noCPT 13µM, IL1B secr inh inconclusive, TDP1 cell CPT 26µM
COc1ccc(OC)c(Nc2cc(C(=O)NCCCN3CCOCC3)c3ccccc3n2)c1	TDP1 cell noCPT 23µM, IL1B secr inh -63, TDP1 cell CPT inconclusive
COc1ccc(NC(=O)c2cc(-c3cc(Cl)ccc3O)n[nH]2)c(OC)c1	none (no result: ClpP mod)
CCCN(CCC)CCNC(=O)Cn1ncc2c([nH]c3ccc(C)cc32)c1=O	none (no result: IL1B secr inh, D3 antag)
CNC(C)[C@@H]1CC[C@@H](N)[C@@H](O[C@H]2[C@H](O)[C@@H](O[C@H]3OC[C@](C)(O)[C@H](NC)[C@H]3O)[C@H](N)C[C@@H]2N)O1 (some centres not stated)	none (no result: IL1B secr inh, ClpP mod, D3 antag)
CC1(C(=O)Nc2cccc(C#N)c2)CCN1C(=O)CCc1ccccc1 (configuration not stated)	TDP1 cell noCPT inconclusive, TDP1 cell CPT inconclusive
CSc1ccc(/C=N/N2CCN(C)CC2)cc1	none (no result: ClpP mod)
O=C1SC(SC(=Nc2ccccc2)Nc2ccccc2)C(=O)N1c1ccccc1 (configuration not stated)	TDP1 cell noCPT inconclusive, TDP1 cell CPT 15µM
CCOc1ccc(-n2nc3cc(C)c(NC(=O)CC)cc3n2)cc1	none (no result: IL1B secr inh, D3 antag)
COc1cc2c(cc1OC)C(C)N(C(=O)CCNC(=O)c1ccccc1)CC2 (configuration not stated)	none
Cc1cccc(/C(N)=N/OC(=O)CCc2ccccc2)c1	none
Cc1ccc(Cl)cc1NC(=O)c1nnn(Cc2ccccc2)c1N	TDP1 cell noCPT inconclusive, TDP1 cell CPT inconclusive (no result: IL1B secr inh, D3 antag)
COc1cc(/C=N/NC(=O)c2cncc(Br)c2)cc([N+](=O)[O-])c1O	TDP1 cell noCPT inconclusive, TDP1 cell CPT inconclusive
CCOC(=O)c1ccc(NC(=S)Nc2ccccn2)cc1	TDP1 cell noCPT 15µM, TDP1 cell CPT inconclusive
CCOC(=O)c1cn(Cc2cccc(Cl)c2)nn1	none
CCN(Cc1ccccc1)C(=O)Cn1c(=O)n(-c2cccc(C)c2)c(=O)c2c1c1cc(OC)ccc1n2C	TDP1 cell noCPT 16.4µM, TDP1 cell CPT 11.6µM (no result: IL1B secr inh, D3 antag)
COC1=C(N)C(=O)c2nc(-c3nc(C(=O)O)c(C)c(-c4ccc(OC)c(OC)c4O)c3N)ccc2C1=O	TDP1 cell noCPT 0.1µM, IL1B secr inh -106, TDP1 cell CPT 0.041µM, D3 antag -118
CC(C)NC(=O)C1CCCN(c2ncnc3onc(-c4ccc(F)cc4)c23)C1 (configuration not stated)	none (no result: IL1B secr inh, D3 antag)
CCOC(=O)N1CCN(C(=O)COC(=O)c2ccccc2NCCO)CC1	ClpP mod 7.9µM
COc1ccccc1CNC(=O)COC(=O)CSc1ccc(F)cc1	ClpP mod inconclusive
CC(=O)CSc1nc(-c2ccccc2)[nH]c1S(=O)(=O)c1ccc(C)cc1	TDP1 cell noCPT 3.3µM, TDP1 cell CPT inconclusive (no result: IL1B secr inh, D3 antag)
CC1CCCCN1CC(O)COCc1ccc(Cl)cc1 (configuration not stated)	none (no result: ClpP mod)
Cc1ccccc1COC(=O)c1cc([N+](=O)[O-])ccc1N1CCOCC1	TDP1 cell noCPT inconclusive, TDP1 cell CPT inconclusive
COc1ccc(NC(=O)N(O)C2(C#N)CCCCC2)cc1	none
COc1ccc(CC(=O)NC2CC(C)(C)NC(C)(C)C2)cc1OC	none (no result: ClpP mod)
O=C(COC(=O)CCC(=O)c1ccc(F)cc1)Nc1ccc(Cl)cn1	none
O=C(O)c1cn(-c2ccccc2)nc1-c1ccncc1	ClpP mod inconclusive
COc1ccccc1CC1CC(=O)N(c2ccc([N+](=O)[O-])cc2)C1=O (configuration not stated)	D3 antag inconclusive
COCC(C)NS(=O)(=O)c1ccccc1 (configuration not stated)	none (no result: ClpP mod)
Cc1ccc(C)c(/C=N/Nc2nc3ccccc3c(=O)n2O)c1	TDP1 cell noCPT inconclusive, TDP1 cell CPT inconclusive
Cc1cc(-c2ccc(C)c(S(=O)(=O)NCc3cccs3)c2)on1	TDP1 cell noCPT 15µM, TDP1 cell CPT 12µM (no result: IL1B secr inh, D3 antag)
COc1ccc(C(C)=O)cc1CN1C(=O)C(C)ON=C1c1ncccc1C (configuration not stated)	none
Cc1ccc(OCCC(=O)Nc2ccc(S(=O)(=O)N3CCCC3)cc2)cc1	TDP1 cell noCPT 15µM, IL1B secr inh inconclusive, TDP1 cell CPT inconclusive
COc1ccc(C=CC(=O)c2ccc(OC)c(OC)c2)cc1O	TDP1 cell noCPT 18.4µM, IL1B secr inh -64.9, TDP1 cell CPT 14.6µM
Cc1cc(=O)oc2cc(OCC(=O)N3c4ccccc4CC3C)ccc12 (configuration not stated)	TDP1 cell noCPT 2.31µM, TDP1 cell CPT 4.11µM, ClpP mod inconclusive
Nc1c(C(=O)NCc2ccccc2)sc2nc(N3CCOCC3)c3c(c12)CCCC3	TDP1 cell noCPT 21µM, TDP1 cell CPT inconclusive, ClpP mod 25µM
COc1ccc(CNC(=O)c2cc(-c3cc(C)cc(C)c3O)n[nH]2)cc1	TDP1 cell noCPT inconclusive, IL1B secr inh -68, TDP1 cell CPT inconclusive
Nc1c(C(=O)Nc2ccccc2)sc2nc(N3CCOCC3)c3c(c12)CCCC3	TDP1 cell noCPT 9.2µM, TDP1 cell CPT inconclusive
CN1CCN(c2nc3c(S(=O)(=O)c4ccc(Cl)cc4)nnn3c3ccsc23)CC1	TDP1 cell noCPT inconclusive, TDP1 cell CPT inconclusive (no result: IL1B secr inh, D3 antag)
CCOC(=O)c1c(C)sc(-c2c(-c3ccc(OC)c(F)c3)[nH]c3[nH]c(=O)[nH]c(=O)c23)c1O	TDP1 cell noCPT inconclusive, TDP1 cell CPT inconclusive (no result: IL1B secr inh, D3 antag)
COc1ccc(/C(C)=N/OCC(=O)N2CC3(C)CC2CC(C)(C)C3)cc1 (configuration not stated)	TDP1 cell noCPT inconclusive, IL1B secr inh -78, TDP1 cell CPT inconclusive
